# A number with no mark means an inactive call.
# Compound: C#CCNC(=O)CCSSCCC(=O)NCCc1ccc(C=O)c(C=O)c1
# Experiment: lysine labeling ratio R10:1 (500 µM / 50 µM probe), SILAC-ABPP in living cells; higher = lower intrinsic lysine reactivity toward the probe, active = 2 or less
# Conditions: HeLa; probe concentrations 500 vs 50 µM
# Procedure, shortened: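 R, given per lysine, is the filtered median high-probe/low-probe MS1 peptide ratio, with the median then taken across forward and reverse replicates. Cells were living SILAC light and heavy HeLa cells in PBS at room temperature, labelled with 50 µM or 500 µM of an alkyne-tagged, disulfide-linked lysine probe. The ceiling applied is 20.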
# Chain of UniProt Q9UHN6 (Q9UHN6 whole entry): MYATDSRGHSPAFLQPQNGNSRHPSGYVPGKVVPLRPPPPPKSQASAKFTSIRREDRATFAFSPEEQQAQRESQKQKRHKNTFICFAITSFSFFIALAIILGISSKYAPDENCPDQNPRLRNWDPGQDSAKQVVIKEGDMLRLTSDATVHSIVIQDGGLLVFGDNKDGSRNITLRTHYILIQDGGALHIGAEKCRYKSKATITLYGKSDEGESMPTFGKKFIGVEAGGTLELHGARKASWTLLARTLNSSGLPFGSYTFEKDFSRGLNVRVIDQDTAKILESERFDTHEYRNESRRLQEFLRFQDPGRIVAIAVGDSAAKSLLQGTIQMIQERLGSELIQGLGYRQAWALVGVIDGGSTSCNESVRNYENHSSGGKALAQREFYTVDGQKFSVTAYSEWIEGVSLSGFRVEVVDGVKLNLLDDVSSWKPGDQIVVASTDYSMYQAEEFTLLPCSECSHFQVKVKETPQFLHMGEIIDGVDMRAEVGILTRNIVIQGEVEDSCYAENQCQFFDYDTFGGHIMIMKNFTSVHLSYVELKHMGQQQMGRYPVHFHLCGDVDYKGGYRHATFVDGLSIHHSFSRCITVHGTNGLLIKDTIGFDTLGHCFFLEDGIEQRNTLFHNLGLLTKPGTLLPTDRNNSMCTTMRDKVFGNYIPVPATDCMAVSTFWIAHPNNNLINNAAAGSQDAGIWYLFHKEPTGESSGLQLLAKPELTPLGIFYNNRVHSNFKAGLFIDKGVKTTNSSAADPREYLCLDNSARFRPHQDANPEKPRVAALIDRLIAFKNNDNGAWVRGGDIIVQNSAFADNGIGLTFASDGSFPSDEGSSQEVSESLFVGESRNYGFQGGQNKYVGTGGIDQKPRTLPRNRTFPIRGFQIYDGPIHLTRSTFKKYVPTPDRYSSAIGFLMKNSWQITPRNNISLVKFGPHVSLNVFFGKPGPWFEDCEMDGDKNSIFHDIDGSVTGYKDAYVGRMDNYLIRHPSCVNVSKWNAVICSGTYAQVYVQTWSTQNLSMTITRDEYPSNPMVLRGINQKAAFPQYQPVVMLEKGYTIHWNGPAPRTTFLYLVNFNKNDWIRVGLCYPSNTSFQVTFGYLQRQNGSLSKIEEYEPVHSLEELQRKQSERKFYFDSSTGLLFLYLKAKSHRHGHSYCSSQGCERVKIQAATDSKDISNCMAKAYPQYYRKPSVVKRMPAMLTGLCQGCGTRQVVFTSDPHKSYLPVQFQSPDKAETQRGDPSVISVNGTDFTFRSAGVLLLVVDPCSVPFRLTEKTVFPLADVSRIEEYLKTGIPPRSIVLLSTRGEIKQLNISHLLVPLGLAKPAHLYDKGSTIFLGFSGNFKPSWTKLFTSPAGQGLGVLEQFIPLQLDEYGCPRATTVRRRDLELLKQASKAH
# Chain of UniProt Q99985 (Q99985 whole entry): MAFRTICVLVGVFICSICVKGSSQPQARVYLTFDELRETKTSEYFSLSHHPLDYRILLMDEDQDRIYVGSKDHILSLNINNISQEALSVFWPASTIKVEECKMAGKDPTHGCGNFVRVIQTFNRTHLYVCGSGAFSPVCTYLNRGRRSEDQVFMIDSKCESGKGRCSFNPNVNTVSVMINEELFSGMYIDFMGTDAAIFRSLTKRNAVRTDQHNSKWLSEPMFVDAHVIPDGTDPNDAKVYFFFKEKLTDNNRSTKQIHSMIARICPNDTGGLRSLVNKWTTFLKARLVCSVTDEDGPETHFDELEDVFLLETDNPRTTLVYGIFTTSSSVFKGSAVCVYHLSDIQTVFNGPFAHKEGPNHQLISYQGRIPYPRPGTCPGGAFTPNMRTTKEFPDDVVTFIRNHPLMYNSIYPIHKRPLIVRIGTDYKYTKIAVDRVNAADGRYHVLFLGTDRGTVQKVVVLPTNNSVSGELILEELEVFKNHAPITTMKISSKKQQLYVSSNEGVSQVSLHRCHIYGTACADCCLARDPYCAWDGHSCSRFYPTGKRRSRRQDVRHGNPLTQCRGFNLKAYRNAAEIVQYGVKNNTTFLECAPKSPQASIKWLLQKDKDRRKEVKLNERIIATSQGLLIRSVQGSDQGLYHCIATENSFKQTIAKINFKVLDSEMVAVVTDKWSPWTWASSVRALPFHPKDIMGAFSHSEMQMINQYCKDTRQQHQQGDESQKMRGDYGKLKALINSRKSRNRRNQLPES
# Chain of UniProt O14786 (O14786 whole entry): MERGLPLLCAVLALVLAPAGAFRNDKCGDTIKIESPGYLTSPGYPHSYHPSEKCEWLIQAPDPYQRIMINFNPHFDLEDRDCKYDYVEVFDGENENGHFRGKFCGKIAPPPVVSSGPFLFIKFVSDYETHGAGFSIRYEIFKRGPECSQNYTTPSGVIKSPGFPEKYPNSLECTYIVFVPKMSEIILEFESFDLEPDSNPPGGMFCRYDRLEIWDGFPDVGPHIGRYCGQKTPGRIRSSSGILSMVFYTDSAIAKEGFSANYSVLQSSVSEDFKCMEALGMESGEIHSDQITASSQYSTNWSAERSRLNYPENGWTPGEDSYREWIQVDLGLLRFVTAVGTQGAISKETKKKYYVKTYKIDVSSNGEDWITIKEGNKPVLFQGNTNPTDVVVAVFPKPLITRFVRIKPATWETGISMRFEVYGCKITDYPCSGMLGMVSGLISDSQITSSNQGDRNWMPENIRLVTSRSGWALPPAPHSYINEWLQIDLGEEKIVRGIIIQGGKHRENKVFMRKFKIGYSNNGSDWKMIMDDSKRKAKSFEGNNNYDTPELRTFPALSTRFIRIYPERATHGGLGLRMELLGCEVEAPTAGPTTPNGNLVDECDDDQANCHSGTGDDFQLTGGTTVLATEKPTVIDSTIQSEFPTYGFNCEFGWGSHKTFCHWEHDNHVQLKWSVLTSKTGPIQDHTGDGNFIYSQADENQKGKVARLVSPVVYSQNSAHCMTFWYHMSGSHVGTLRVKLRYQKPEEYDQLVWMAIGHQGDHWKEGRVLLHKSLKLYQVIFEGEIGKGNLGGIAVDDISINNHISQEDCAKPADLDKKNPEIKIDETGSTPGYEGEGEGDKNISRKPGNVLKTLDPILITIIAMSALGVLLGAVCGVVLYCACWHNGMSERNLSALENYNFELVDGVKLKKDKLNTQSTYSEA
# Chain of UniProt P23284 (P23284 whole entry): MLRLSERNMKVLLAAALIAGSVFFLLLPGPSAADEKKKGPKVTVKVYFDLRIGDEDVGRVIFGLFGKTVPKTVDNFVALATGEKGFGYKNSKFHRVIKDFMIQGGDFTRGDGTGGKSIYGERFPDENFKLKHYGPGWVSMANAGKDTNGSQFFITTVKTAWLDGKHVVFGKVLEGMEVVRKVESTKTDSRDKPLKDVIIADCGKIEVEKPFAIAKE
# Chain of UniProt Q8N441 (Q8N441 whole entry): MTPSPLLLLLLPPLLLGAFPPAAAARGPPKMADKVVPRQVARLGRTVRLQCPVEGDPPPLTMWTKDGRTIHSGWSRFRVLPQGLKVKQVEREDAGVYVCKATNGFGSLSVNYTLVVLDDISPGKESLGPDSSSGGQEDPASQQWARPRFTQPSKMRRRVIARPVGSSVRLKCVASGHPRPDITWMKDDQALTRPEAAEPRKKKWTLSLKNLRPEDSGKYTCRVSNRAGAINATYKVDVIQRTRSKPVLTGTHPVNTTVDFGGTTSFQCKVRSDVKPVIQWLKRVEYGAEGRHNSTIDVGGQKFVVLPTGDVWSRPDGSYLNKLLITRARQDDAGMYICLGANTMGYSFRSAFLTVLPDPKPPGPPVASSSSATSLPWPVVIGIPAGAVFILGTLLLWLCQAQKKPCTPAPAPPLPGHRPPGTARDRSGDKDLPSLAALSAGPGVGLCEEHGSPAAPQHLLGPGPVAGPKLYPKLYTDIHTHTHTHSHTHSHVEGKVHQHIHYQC
# Chain of UniProt O00571 (O00571 whole entry, looked up): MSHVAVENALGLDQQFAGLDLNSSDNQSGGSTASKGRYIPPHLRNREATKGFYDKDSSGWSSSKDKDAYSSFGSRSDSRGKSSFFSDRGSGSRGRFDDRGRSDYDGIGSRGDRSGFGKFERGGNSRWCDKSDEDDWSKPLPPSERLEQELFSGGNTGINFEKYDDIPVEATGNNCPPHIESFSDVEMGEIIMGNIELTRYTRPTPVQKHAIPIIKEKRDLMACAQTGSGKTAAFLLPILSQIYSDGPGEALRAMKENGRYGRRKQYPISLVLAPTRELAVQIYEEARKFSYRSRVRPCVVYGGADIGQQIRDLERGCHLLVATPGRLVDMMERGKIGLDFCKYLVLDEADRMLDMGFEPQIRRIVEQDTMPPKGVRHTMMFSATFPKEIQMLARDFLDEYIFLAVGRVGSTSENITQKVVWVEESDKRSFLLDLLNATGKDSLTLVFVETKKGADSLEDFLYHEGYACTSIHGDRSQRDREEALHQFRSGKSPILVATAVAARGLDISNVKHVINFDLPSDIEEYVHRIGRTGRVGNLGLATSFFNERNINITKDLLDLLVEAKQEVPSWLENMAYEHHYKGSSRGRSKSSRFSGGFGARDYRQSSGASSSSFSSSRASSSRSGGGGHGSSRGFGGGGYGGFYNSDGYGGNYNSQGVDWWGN
# Chain of UniProt P09497 (P09497 whole entry): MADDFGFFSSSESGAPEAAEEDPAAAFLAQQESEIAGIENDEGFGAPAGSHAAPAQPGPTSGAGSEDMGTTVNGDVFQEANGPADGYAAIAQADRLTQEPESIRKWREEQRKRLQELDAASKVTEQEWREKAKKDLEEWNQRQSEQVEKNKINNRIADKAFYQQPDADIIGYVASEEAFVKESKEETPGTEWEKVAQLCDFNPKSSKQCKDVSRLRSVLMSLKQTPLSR
# Chain of UniProt P61019 (P61019 whole entry, looked up): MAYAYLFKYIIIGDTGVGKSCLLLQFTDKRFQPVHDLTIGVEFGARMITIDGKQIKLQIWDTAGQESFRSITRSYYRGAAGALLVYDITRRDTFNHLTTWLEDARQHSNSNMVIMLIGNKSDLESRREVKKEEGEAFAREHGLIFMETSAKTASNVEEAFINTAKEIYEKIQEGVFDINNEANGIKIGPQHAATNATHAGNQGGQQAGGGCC
row,Target,lysine labeling ratio R10:1
1,UniProt P05787 (lysine site: K352),9.16
2,SMOC1 (lysine site: K53) (UniProt Q9H4F8),2.22
3,COL5A1 (lysine site: K164) (UniProt P20908),3.25
4,SMC2 (lysine site: K963) (UniProt O95347),2.26
5,UniProt Q15149 (lysine site: K1815),3.79
6,FSCN1 (lysine site: K220) (UniProt Q16658),4.2
7,EEF2 (lysine site: K598) (UniProt P13639),1.36 (active)
8,ABCB1 (lysine site: K748) (UniProt P08183),1.52 (active)
9,PPIB (lysine site: K186) (UniProt P23284),3.18
10,SEMA3C (lysine site: K731) (UniProt Q99985),0.505 (active)
11,RAB2A (lysine site: K131) (UniProt P61019),1.7 (active)
12,UniProt P05186 (lysine site: K241),3.23
13,CDCP1 (lysine site: K454) (UniProt Q9H5V8),1.89 (active)
14,PAICS (lysine site: K110) (UniProt P22234),3.11
15,SLC4A7 (lysine site: K890) (UniProt Q9Y6M7),4.29
16,SEMA3C (lysine site: K163) (UniProt Q99985),3.6
17,UniProt Q9UHN6 (lysine site: K278),3.15
18,PAFAH1B1 (lysine site: K54) (UniProt P43034),3.44
19,UniProt P62249 (lysine site: K131),2.97
20,UniProt P62913 (lysine site: K67),3.62

row,Target,lysine labeling ratio R10:1
1,DDX3X (lysine site: K66) (UniProt O00571),1.78 (active)
2,HSPA8 (lysine site: K328) (UniProt P11142),3.91
3,PSMC3 (lysine site: K372) (UniProt P17980),2.19
4,PROCR (lysine site: K192) (UniProt Q9UNN8),2.15
5,ITGA1 (lysine site: K1046) (UniProt P56199),0.547 (active)
6,UniProt P46781 (lysine site: K155),2.28
7,FN1 (lysine site: K486) (UniProt P02751),2.59
8,NRP1 (lysine site: K534) (UniProt O14786),2.17
9,ITGB5 (lysine site: K170) (UniProt P18084),3.44
10,RPS3A (lysine site: K167) (UniProt P61247),1.82 (active)
11,UniProt Q9UHN6 (lysine site: K1220),2.87
12,RPL10A (lysine site: K212) (UniProt P62906),1.53 (active)
13,CLTB (lysine site: K122) (UniProt P09497),2.57
14,SLC44A2 (lysine site: K210) (UniProt Q8IWA5),2.8
15,WDR1 (lysine site: K81) (UniProt O75083),0.967 (active)
16,FSCN1 (lysine site: K74) (UniProt Q16658),1.36 (active)
17,TFRC (lysine site: K161) (UniProt P02786),6.73
18,UniProt Q5XKE5 (lysine site: K253),2.87
19,DDX5 (lysine site: K56) (UniProt P17844),2.69
20,UniProt Q8N441 (lysine site: K154),1.13 (active)

# Source: the supplement of paper PMC11001985
